Compound activity as filed in PubChem.
BLM inh – inhibitors of human Bloom syndrome helicase BLM. P54132. recombinant BLM DNA unwinding, fluorescence dequenching. Potency, µM (titrated, usually from 56.1 µM), without a hit: at the top dose activity change, negative = inhibition, most hits filed as inhibitors. 350,000 compounds, 0.2% hits. AID 2528;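 also: plate controls were vehicle for no effect and no enzyme for full effect; nearly all actives have a fitted effect of over 35% in size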
Target sequence (P54132 whole entry, looked up): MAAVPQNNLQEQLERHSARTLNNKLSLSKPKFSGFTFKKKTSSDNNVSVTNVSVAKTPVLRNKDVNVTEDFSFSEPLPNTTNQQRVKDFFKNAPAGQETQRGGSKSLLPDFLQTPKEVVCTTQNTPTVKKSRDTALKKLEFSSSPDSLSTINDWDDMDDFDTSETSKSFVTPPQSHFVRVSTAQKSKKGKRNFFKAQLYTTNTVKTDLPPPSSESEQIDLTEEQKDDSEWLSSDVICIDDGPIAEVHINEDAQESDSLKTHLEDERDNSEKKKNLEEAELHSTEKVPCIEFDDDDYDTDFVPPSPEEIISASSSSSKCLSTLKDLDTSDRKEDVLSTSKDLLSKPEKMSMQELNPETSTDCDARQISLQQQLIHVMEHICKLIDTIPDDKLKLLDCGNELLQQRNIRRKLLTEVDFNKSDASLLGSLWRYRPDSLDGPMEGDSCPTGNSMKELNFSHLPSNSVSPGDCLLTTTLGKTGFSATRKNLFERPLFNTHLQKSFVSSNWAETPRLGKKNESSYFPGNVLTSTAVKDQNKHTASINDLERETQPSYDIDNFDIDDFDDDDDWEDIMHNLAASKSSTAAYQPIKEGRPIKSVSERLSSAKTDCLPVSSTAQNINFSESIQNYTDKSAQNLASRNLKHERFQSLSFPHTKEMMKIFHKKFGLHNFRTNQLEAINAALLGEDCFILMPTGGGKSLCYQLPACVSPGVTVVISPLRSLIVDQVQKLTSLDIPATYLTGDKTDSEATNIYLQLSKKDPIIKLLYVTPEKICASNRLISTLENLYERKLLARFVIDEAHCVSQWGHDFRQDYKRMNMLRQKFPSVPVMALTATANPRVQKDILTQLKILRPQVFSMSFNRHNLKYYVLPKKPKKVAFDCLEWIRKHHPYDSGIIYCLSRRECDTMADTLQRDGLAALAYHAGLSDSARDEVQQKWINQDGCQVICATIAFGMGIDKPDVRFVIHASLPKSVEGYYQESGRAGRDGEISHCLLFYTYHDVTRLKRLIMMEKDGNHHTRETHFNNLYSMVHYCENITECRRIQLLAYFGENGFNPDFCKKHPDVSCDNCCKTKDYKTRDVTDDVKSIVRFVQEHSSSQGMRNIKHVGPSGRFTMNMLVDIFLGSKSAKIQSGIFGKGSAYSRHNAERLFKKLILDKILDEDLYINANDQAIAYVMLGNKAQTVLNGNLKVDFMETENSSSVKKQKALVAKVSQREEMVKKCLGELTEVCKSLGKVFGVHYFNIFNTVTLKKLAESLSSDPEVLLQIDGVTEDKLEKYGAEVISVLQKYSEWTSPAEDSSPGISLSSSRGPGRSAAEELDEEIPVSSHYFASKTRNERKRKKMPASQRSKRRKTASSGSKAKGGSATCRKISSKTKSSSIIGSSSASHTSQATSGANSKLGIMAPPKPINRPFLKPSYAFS
KDM4E inh – JMJD2E (human) inhibition; B2RXH2; JMJD2E catalytic domain, FDH-coupled NADH fluorescence (FDH is formaldehyde dehydrogenase); Potency, µM (doses to about 57.1 µM), for the others: at the top dose activity change, negative = inhibition, usual class: inhibitors; 230,000 compounds, 1.6% hits; active = well fitted inhibition curve with a large enough effect, not every such curve was filed as active; inconclusive = small, poorly fitted or top-dose-only effect, or another doubt; inactive = no such curve, though single readings can be large or run the other way;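 also: 0% = wells with enzyme and -100% = buffer wells without enzyme; nearly all actives have a fitted effect of over 50% in size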
APEX1 inh – APE1 (human) endonuclease inhibition; recombinant APE1, TAMRA/BHQ-2 abasic DNA cleavage fluorescence; Potency, µM (doses to about 65.8 µM), inactives show at the top dose activity change, negative = inhibition, usual class: inhibitors; 350,000 compounds, 0.35% hits; AID 2517;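 also: plate controls were vehicle for no effect and reference inhibitor for full effect; nearly all actives have a fitted effect of over 55% in size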
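Readout is kinetic fluorescence (ex 525, em 598 nm) from cleavage of 50 nM TAMRA/BHQ-2 THF abasic duplex by 0.75 nM APE1, compound added 15 min beforehand at RT.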
TDP1 block – inhibitors of human tyrosyl-DNA phosphodiesterase TDP1 | Q9NUW8 | recombinant TDP1, AlphaScreen DNA substrate cleavage | Potency, µM (doses to about 130 µM), without a hit: at the top dose activity change, negative = inhibition, actives largely listed as inhibitors | 350,000 compounds, 0.28% hits | AID 485290; also: nearly all actives have a fitted effect of over 40% in size
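AlphaScreen read-out: signal falls as enzyme removes the 3' tyrosine-FITC from a 5'-biotinylated DNA oligo (15 nM, 5 min, RT). Enzyme was E. coli-made recombinant Tdp1 at 1 nM, exposed to compound for 15 min beforehand; beads 10 ug/ml, 10 min.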
RECQ1 helicase – RECQ1 (human) helicase inhibition | P46063 | RECQ1 DNA unwinding, red fluorescence kinetic read | Potency, µM (series often up to 57.3 µM), for inactives: at the highest dose activity, negative = inhibition, most hits filed as inhibitors | 240,000 compounds, 0.54% hits | AID 2549;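 also: plate controls were vehicle for no effect and no enzyme for full effect; nearly all actives have a fitted effect of over 30% in size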
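50 nM RECQ1T1 preincubated 15 min with compound in Tris pH 8.0 buffer with MgCl2, DTT, Tween-20 and 2.5 ug/ml poly(dI-dC); started with 200 nM TAMRA/BHQ-2 forked duplex and 2 mM ATP. Unwinding read as fluorescence (525/598 nm), two reads 2 h apart.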
L3MBTL1 inh – L3MBTL1 (human) inhibition. Q9Y468. AlphaScreen L3MBTL1–H3K9me1 peptide binding. Potency, µM (series often up to 57.1 µM), without a hit: top-dose activity, negative = inhibition, hits mostly inhibitors. 230,000 compounds, 0.66% hits; also: nearly all actives have a fitted effect of over 60% in size
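L3MBTL1 (50 nM) pre-complexed 30 min with biotinylated H3(1-15)K9me1 peptide (75 nM), then compounds added for 30 min at room temperature; AlphaScreen streptavidin donor/nickel chelate acceptor beads (10 ug/mL final) read after 30 min dark incubation.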
* marks the source's active call; other numbers are inactive results; i = inactive; ? = inconclusive; . = no result shown; ! = a repeat was not active; [ ] = another dose, or the depositor's remark. This is one part of a sample in which hits are shown more often than they occur. Unless noted, calls follow the shape of the dose curve; as a rule, active = well fitted curve in the direction sought with a large enough effect; inconclusive = small, poorly fitted or top-dose-only effect, or another doubt; inactive = no such curve, though single readings can be large; an effect the other way counts as inactive or inconclusive. Unless noted, % is scaled to controls: 0 for no effect and ±100 for the full control effect; potency is read from the fitted curve at half-maximal effect.

SMILES | BLM inh | KDM4E inh | APEX1 inh | TDP1 block | RECQ1 helicase | L3MBTL1 inh
COc1cc2nc(C3CCC3)nc(N3CCN(c4ccccc4OC)CC3)c2cc1OC | -5% | -27% | -7% | 8% | -6% | 28µM*
Cc1noc(C)c1S(=O)(=O)N(C)C[C@H]1Oc2c(cccc2N(C)C)C(=O)N([C@H](C)CO)C[C@@H]1C | . | . | 9% | 100µM* | . | -3%
CN(C)c1ccc(N=Nc2ccccc2C(=O)OCC(=O)NCC2CCCCC2)cc1 | -18% | -3% | 5% | 3% | 13% | 11µM*
COc1ccc(Cn2c(-c3ccco3)nc3oc4ccccc4c(=O)c3c2=O)cc1 | 1% | 4% | 0% | 3% | -10% | 6%
COC(=O)c1ccccc1NC(=O)c1nc(-c2ccc(Cl)cc2)n2c1CCCCC2 | -5% | . | . | 4% | . | .
CN(C)c1ccc(CNC(=O)C2CCN(S(=O)(=O)c3cn(C)cn3)CC2)cc1 | 0% | . | . | 4% | . | .
Cc1cc(C)n(-c2nc(Nc3ccccc3)nc(-n3nc(C)cc3C)n2)n1 | -12% | -5% | -5% | 45µM* | -3% | -5%
O=S(=O)(Nc1ccccc1)c1cccc2nsnc12 | -12% | . | 7.5µM* | . | . | -30%
O=C(N/N=C/c1ccc(Br)s1)c1ccco1 | -2% | -7% | -4% | 4% | 0% | 12%
COc1ccc(Cl)cc1NC(=O)CN(c1cccc(C)c1C)S(C)(=O)=O | -6% | . | . | . | . | .
O=C(Nc1cccc(Cl)c1)c1cc(N=Nc2ccc([N+](=O)[O-])cc2Cl)ccc1O | 18µM* | -16% | -3% | 9% | -5% | ?
COc1ccc(/C=C2/SC(=S)N(NS(=O)(=O)c3ccccc3)C2=O)cc1 | -7% | . | 46% | 0% | . | .
Cc1nc(-c2coc3c(O)c(O)ccc3c2=O)cs1 | 4% | 7.1µM* | ? | 2% | i | .
COc1ccc(-c2noc(CSCC(=O)Nc3cc(OC)c(OC)c(OC)c3)n2)cc1OC | -1% | . | . | 4% | . | .
Cc1nn(-c2ccc(F)cc2)c(Cl)c1/C=N/NC(=O)c1ccc(O)cc1 | -1% | -1% | -9% | 5% | -25% | 4%
Oc1ccc(CNc2ccccc2C(F)(F)F)c2cccnc12 | . | . | . | 0% | . | .
CCOC(=O)C(C#N)=C(c1ccccc1)c1ccccc1 | -3% | . | . | 4% | . | .
CCOc1ccc2c(c1)C(C)=CC(C)(C)N2 | 6% | ? | 15% | 7% | -4% | -13%
O=C(O)c1cc2cc(Cl)ccc2[nH]1 | 3% | 4% | 0% | 4% | 4% | .
O=C(NCCO)Nc1ccc2nc(-c3ccco3)c(-c3ccco3)nc2c1 | ? | 11% | -3% | 3% | i | 0.71µM*
Clc1nssc1=Nc1ccccc1 | -12% | 10µM* | 8% | 9% | -15% | .
O=C(Nc1ccc2nc(-c3ccco3)c(-c3ccco3)nc2c1)N1CCCC1 | . | . | . | 7.1µM* | . | .
Cc1ccc(C(C)C)c(OCc2ccc(C(=O)N/N=C/c3cccc(O)c3O)cc2)c1 | -18% | 4.5µM* | 14% | 11% | i | -18%
O=C(CSc1nnc(NC(=O)C2CCC2)s1)Nc1ccccc1F | -2% | . | 30% | 1% | . | .
Cn1c(=O)c(Nc2ccc(Cl)cc2)c2c3c(cccc31)C(=O)c1ccccc1-2 | -16% | -3% | 51% | 0% | 28µM* | .
SMILES | BLM inh | KDM4E inh | APEX1 inh | TDP1 block | RECQ1 helicase | L3MBTL1 inh
Oc1ccc2c(c1)OC(c1ccc(O)c(O)c1)C(O)C2 (stereo not given) | -3% | 16µM* | ? | 8%[56.1 µM] | -11% | .
Cc1ccc(C(Nc2ccccn2)c2ccc3cccnc3c2O)cc1 (stereo not given) | -11% | . | . | . | . | .
O=C(N/N=C\c1ccc2c(c1)OCO2)c1cncc(Br)c1 | -1% | . | -8% | 50µM* | . | .
COc1cc2ccccc2cc1C(=O)NC(=S)Nc1ccc(C(=O)O)cc1 | -6% | . | 25% | 50µM* | . | .
O=C(NCCc1csc2nc(-c3ccccc3F)nn12)C(=O)Nc1cc(F)ccc1F | -1% | . | . | 1% | . | .
O=C(CSc1nnc(Nc2ccccc2F)s1)NC(=O)CN1CCCC1=O | . | . | 11µM* | 14µM* | . | ?
Cc1cccc2c(N=NC(=O)c3ccc(NS(=O)(=O)c4cccs4)cc3)c(O)[nH]c12 | . | . | ? | 50µM* | . | -4%
Cn1cccc1/C=N\NC(=O)C1COc2ccc(C(C)(C)C)cc2O1 (stereo not given) | -13% | . | -27% | 13% | . | .
CCCCOP(=O)(c1ccc(N(C)C)cc1)C(O)c1ccncc1 (stereo not given) | -1% | 22µM* | 2% | 0% | -3% | 0%
COc1cccc(NC(=O)CN(C)C(=O)c2cc3c(s2)CCC3)c1 | . | . | ? | . | . | 8.9µM*
COc1cccc(CNC(=O)Cn2c(=O)oc3cc(S(=O)(=O)N4CCCC4)ccc32)c1 | 1% | . | . | 5% | . | .
COCCCNC1=C(Cl)C(=O)c2ccccc2C1=O | -10% | -24% | -6% | 4% | -3% | -16%
COC(=O)c1ccc(/C(O)=C(\C#N)c2nc3ccccc3s2)cc1 | -3% | -5% | -11% | 3% | -2% | -6%
CC(=O)Nc1ccc(OCc2cccc(-c3nc4ccccc4c(=O)n3Cc3ccco3)c2)cc1 | . | . | . | 0% | . | .
CCc1cc(=O)oc2cc(OCc3nn[nH]n3)ccc12 | -5% | 20µM* | 8% | 5% | -4% | 2%
CCOC(=O)N/N=C/c1ccc(N(CC)CC)cc1O | -1% | 28µM* | -3% | 8% | i | -12%
Cc1cc(C)n(-c2ncc3c(n2)N(CCO)CCOC3=O)n1 | 3% | ? | 16% | -3% | i | 14%
CCOc1ccc(NC(=O)c2cccc(-n3cccc3)c2)cc1S(=O)(=O)N1CCOCC1 | . | . | 1.3µM* | 0.79µM* | . | 5.6µM*
Nc1cc(=O)[nH]c(SCC(=O)Nc2cccc(Cl)c2)n1 | 2% | 3% | 0% | -5% | -6% | .
CC(C)c1onc(C(=O)Nc2sc3c(c2C#N)CCC3)c1[N+](=O)[O-] | -15% | -9% | ? | -2% | 40µM* | .
N#Cc1c(N)sc(=S)c2c1CCCCC2 | -30% | 22µM* | ? | 10µM* | ? | ?
N[C@H](C(=O)O)c1cccc(O)c1 | -1% | 22µM* | -2% | 18% | -2% | .
CC1=NN(c2nc(-c3ccc(Cl)cc3)cs2)C(=O)C1 | ? | 25µM* | 2% | 5% | -3% | 40%
